The structures appear in SMILES notation. The whole screen tested about 87,000 compounds, of which about 360 (0.41%) were called active. Shown is part of a subset that was picked to be rich in actives. Unmarked numbers belong to inactive results. No stated cut-off is given here; in the data, active means cytotoxicity above about 50%; inactive means the rest.

A short description of the experiment: cytotoxicity in HT1080 fibrosarcoma cells, cell-based, fluorescence readout (AID 620).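 Further: cells exposed to compound overnight then 4 h with Alamar Blue; 0% = vehicle DMSO and 100% = killing control.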 The following applies: HT1080 viability, at 10 µM, active compounds read high.
As to `CCn1cnc2cc(NS(=O)(=O)c3ccc(C)cc3)ccc21`, the cytotoxicity was 11.7%.
Turning to `Cc1ccccc1NC(=O)CN1C(=O)NC2(CCCCC2)C1=O`, the cytotoxicity is 10%.
Turning to `CCSc1nnc(NC(=O)COc2ccccc2)s1`, the cytotoxicity is -5%.
For `CCC(=O)Nc1nonc1-c1nc2ccccc2n1CC(C)C`, the cytotoxicity was 2.9%.
The figure for `O=C(CSc1ncn[nH]1)Nc1ccccc1Sc1ccc(Cl)cc1` is 41.7%; for `CCOc1ccc(NC(=O)N2CCC(NC(=O)c3ccco3)CC2)cc1` it is 4.5%.
For the compound `CCNC(=O)c1ccccc1-c1nc(-c2ccccc2Cl)no1`, the cytotoxicity is -5.2%.
Consider `COc1cc(C(=O)N2CCN(c3cccc(C)c3C)CC2)cc(OC)c1OC`, for which the cytotoxicity was 62.4% (active).
With `Cc1c(C(=O)OCC2CCCO2)[nH]c2c1C(=O)CC(c1ccco1)C2` (configuration not stated), the cytotoxicity is 52.9% (active).
For the compound `CCN(CC)c1ccc(NC(=O)c2c(OC)cccc2OC)c(C)c1`, the cytotoxicity was -1.4%.
`COc1cc(C2C(C#N)=C(N)Oc3cc(C)oc(=O)c32)cc2c1OCO2` (configuration not stated): the cytotoxicity is -1.5%.
With `O=C(Nc1ccc(N2CCOCC2)c(Cl)c1)c1cc2ccccc2o1` the figure was 89.6% (active); with `COC(=O)c1cc(NS(=O)(=O)c2ccc(OC)c(OC)c2)ccc1Cl`, 3.3%.
With `O=C(NC1CCCCCC1)c1cc2n(n1)C(C(F)(F)F)CC(c1ccco1)N2` (configuration not stated) the figure was -4.1%; with `CCC(=O)Nc1ccc(NC(=O)c2cc3ccccc3o2)cc1`, -1.5%.
Consider `CCOC(=O)c1[nH]c2c(c1C)C(=O)CC(c1ccc(F)cc1)C2` (configuration not stated), for which the cytotoxicity was 70.2% (active).
Turning to `Cc1nn(-c2ccccc2)c2sc(C(=O)OCN3C(=O)c4ccccc4C3=O)cc12`, the cytotoxicity was -4%.
As for `Cc1cccc(-n2nnnc2SCC(=O)NCCN2C(=O)CSC2=O)c1`, the cytotoxicity is -3.3%.
With `CCOC(=O)N1CCN(C(=O)c2cccn3c(=O)c4sccc4nc23)CC1`, the cytotoxicity is -2.4%.
With `CSc1nc(-c2ccccc2)nc2[nH]ccc(=O)c12` the figure was 8.6%; with `O=C(CSc1nc2ccccc2o1)c1ccccc1`, -3.2%; with `Cc1cc(C)n(Cc2ccccc2F)c(=O)c1C#N`, 4.8%.
Take `FC(F)(F)c1cc(-c2ccco2)nc(-n2nnc3ccccc32)n1`: the cytotoxicity was -10.9%.
Turning to `Cn1c(=O)c2c(nc(SCCCC#N)n2Cc2c(F)cccc2Cl)n(C)c1=O`, the cytotoxicity is 1.4%.
Consider `CCn1ncc(C2=NOC(C(=O)NCc3ccc(OC)cc3)C2)c1C` (configuration not stated), for which the cytotoxicity was 2%.
Consider `O=C(Nc1cccc(-c2nc3ccccc3o2)c1)c1ccc(N2C(=O)C3C4C=CC(C4)C3C2=O)cc1` (configuration not stated), for which the cytotoxicity was 21.5%.
The figure for `Clc1ccccc1-c1nnc2sc(-c3ccncc3)nn12` is -1.3%.
On to `Cn1nc(-c2ccc(Cl)cc2)nc2c(=O)n(C)c(=O)nc1-2`, for which the cytotoxicity was 51% (active).
On to `O=C1C(Cl)=C(Nc2ccccc2O)C(=O)N1c1ccccc1`, for which the cytotoxicity was -3.8%.
On to `CCOc1c(OC)cccc1C1CC(=O)Nc2cc3c(cc21)OCCO3` (configuration not stated), for which the cytotoxicity is -3.8%.
With `CCN(CC)CCNC(=O)c1c(O)c2c([nH]c1=O)CCCC2`, the cytotoxicity is 0.6%.
Turning to `O=C(N/N=C/C(Br)=C\c1ccccc1)c1n[nH]c2c1CCC2`, the cytotoxicity was 66.5% (active).
In the case of `COC(=O)c1sc(NC(=O)c2oc3ccccc3c2C)nc1C`, the cytotoxicity is -14.4%.
For the compound `COc1cc(OC)cc(-n2nnnc2SCC(=O)N2CCCC2)c1`, the cytotoxicity was -5.2%.
Take `CCN(CC)CC(=O)c1c[nH]c2ccccc12`: the cytotoxicity was 3.6%.
With `CCn1ncc(Br)c1C(=O)Nc1ccc(C(=O)OC(C)C)cc1`, the cytotoxicity is -9.8%.
As to `CCOC(=O)CNc1c(-c2ccc(O)cc2)nc2ccc(Cl)cn12`, the cytotoxicity is 36.6%.
Consider `O=C(NCc1ccccc1)C1(c2ccccc2)CCN(S(=O)(=O)c2ccccc2)CC1`, for which the cytotoxicity is -1.9%.
The figure for `CNS(=O)(=O)c1ccc(Oc2ccc(S(=O)(=O)NC)cc2)cc1` is -5.5%.
As for `CN(C)c1ccc(-c2nn3c(-c4ccncc4)nnc3s2)cc1`, the cytotoxicity is 0.5%.
On to `CN(C)c1ccc2c(c1)OC(N)=C(C#N)C2c1cccc(F)c1` (configuration not stated), for which the cytotoxicity is 56% (active).
As for `COc1cc(C2=NOC(C(=O)NCc3ccccn3)C2)cc(OC)c1OC` (configuration not stated), the cytotoxicity is -2.6%.
Turning to `O=c1c2cc(Br)ccc2nc2n1CCCCC2`, the cytotoxicity was -8.5%.
Turning to `CC(/C=N/NC(=O)c1ccc(Br)cc1)=C\c1ccccc1`, the cytotoxicity was -15.4%.
The figure for `CCCCNc1c(C(=O)OCC)c(=O)[nH]c2ccccc12` is 0.1%; for `CCOc1ccc(N(C(=O)Cn2nnc3ccccc32)C(C(=O)NC(C)(C)CC)c2cccn2C)cc1` (configuration not stated) it is 15%.
Regarding `Nc1nc(SCC(=O)Nc2ccccc2-c2ccccc2)n[nH]1`, the cytotoxicity is 0.1%.
As for `COc1ccc(OC)c(NS(=O)(=O)c2ccc3c(c2)n(C)c(=O)n3C)c1`, the cytotoxicity was -7.2%.
`Cc1cc(C)n(-c2nnc(C)n2/N=C/c2cc(Br)ccc2OCc2ccccc2)n1`: the cytotoxicity was 5.9%.
With `Cc1ccc(CN2CCN(C(=O)CCN3C(=O)c4ccccc4C3=O)CC2)cc1` the figure was 6.3%.
`Cc1cc(C)c2nc(SCC(=O)N3CCCCC3)c(C#N)cc2c1`: the cytotoxicity is -0.9%.
Consider `COc1ccc(NC(=O)c2oc3ccccc3c2NC(=O)COc2ccccc2OC)c(OC)c1`, for which the cytotoxicity was -4.5%.
In the case of `COC(=O)c1[nH]c2c(c1C)C(=O)CC(c1cccs1)C2` (configuration not stated), the cytotoxicity was 58.6% (active).
Take `CCOc1ccc(C2=Nn3c(nnc3-c3ccccc3OC)SC2)cc1`: the cytotoxicity was 62.9% (active).
For the compound `Nc1nc(SCc2ccc(Cl)cc2)ns1`, the cytotoxicity is -0.5%.
The figure for `C=CCSc1ncc(C#N)c(N)n1` is 14.9%.
On to `CCN(CC)c1ccc2cc(-c3nc4ccccc4n3C)c(=O)oc2c1`, for which the cytotoxicity was 62% (active).
The figure for `COc1ccc(OC)c(NC(=O)c2[nH]c(C)c(C(C)=O)c2C)c1` is 11.3%; for `O=C(CSc1nnc(COc2ccc(Cl)cc2)o1)N1CCN(c2ccccc2)CC1` it is 1.3%; for `CC(=O)Nc1ccc2nc(-c3ccccn3)[nH]c2c1` it is 7.2%.
`CCOC(=O)c1nc(N)c(=O)n(-c2ccc(C)cc2)n1`: the cytotoxicity was 5.9%.
On to `Cc1ccc(Nc2cc(C)nn2-c2nc(C)cc(C)n2)cc1`, for which the cytotoxicity is -13.7%.
The figure for `Cc1cc(NCCCn2ccnc2)n2ncc(-c3ccccc3)c2n1` is -5.3%; for `CCCCN(C)Cc1c(O)ccc2c(-c3ccccc3)cc(=O)oc12` it is 11.9%; for `COCCNC(=O)CN(Cc1ccc2c(c1)OCO2)C(=O)CCC(=O)Nc1nccs1` it is -8.1%.
Regarding `CCN(CC)c1ccc(NC(=O)c2cc(OC)cc(OC)c2)c(C)c1`, the cytotoxicity was 59.7% (active).
As to `Cc1onc(-c2ccccc2)c1C(=O)Nc1cc(C(F)(F)F)ccc1N1CCOCC1`, the cytotoxicity is 59.2% (active).
As to `COc1ccc(OC)c(N2CC(O)=C(c3nc4ccccc4s3)C2=N)c1`, the cytotoxicity is -5.7%.
In the case of `CCCCOc1ccc(CSc2nncn2N)cc1`, the cytotoxicity was 0.8%.
On to `CCOc1ccc(N(CC(=O)Nc2ccc(C)cc2)S(=O)(=O)c2c(C)noc2C)cc1`, for which the cytotoxicity was 3.5%.
Take `COc1ccc(-c2nnc3n2N=C(c2ccccc2)CS3)cc1OC`: the cytotoxicity is -10.6%.
Consider `Nc1nc(NCc2ccccc2)nc(-c2ccccc2)n1`, for which the cytotoxicity was 12.3%.
The figure for `CCOc1cc(/C=N/n2cnnc2)c(Br)cc1O` is 62.2% (active).
As to `COc1ccc(CC(=O)N2CCCc3ccccc32)cc1`, the cytotoxicity is -11%.
With `CCOC(=O)c1c(C)[nH]c(C)c1C(=O)CSc1nnc(-c2ccc(OC(F)F)cc2)o1`, the cytotoxicity is 0.8%.
With `COc1ccc2c(c1)sc1nc(-c3ccccc3)cn12` the figure was 75.6% (active); with `CCOc1ccc(-c2nc(S(=O)(=O)c3ccccc3)c(NCc3cccnc3)o2)cc1`, 0.3%; with `CCC(=O)N1CCN(c2ccc(NC(=O)c3cc4ccccc4o3)cc2Cl)CC1`, 96.3% (active).
With `CCOCC(=O)Nc1nnc(COc2ccc(Cl)cc2)s1` the figure was 17.8%; with `CCSc1nnc(NC(=O)c2cccs2)s1`, -4.1%.
Turning to `CCn1c(SCC(=O)c2cc(C)n(-c3ccc(C(=O)OC)cc3)c2C)nnc1-c1cccnc1`, the cytotoxicity is 69.6% (active).
Regarding `Cc1noc(C)c1CSc1nnc(-c2ccccc2)n1Cc1ccco1`, the cytotoxicity was 2.6%.
`CCOC(=O)CNC(=O)CSc1nnc(Cn2c(=O)sc3ccccc32)n1C`: the cytotoxicity is -4.4%.
Regarding `CC(C)CC(NC(=O)C1CCC(C)CC1)C(=O)NCc1ccccn1` (configuration not stated), the cytotoxicity was 23.1%.
With `O=C(c1cccc(F)c1)N1CCN(Cc2c[nH]c3ccccc23)CC1` the figure was 2.4%; with `Cc1ccc2c(c1)c1c3n2CCN(C(=O)C2CC2)C3CCC1` (configuration not stated), -15.3%; with `CC1=CC(C)(C)Nc2ccc(OC(=O)c3ccco3)cc21`, 59.2% (active).
With `COc1cc(C2C(C#N)=C(N)Oc3cc(O)ccc32)cc(OC)c1OC` (configuration not stated) the figure was 64.7% (active).
Regarding `CCOC(=O)N1CCN(C(=O)c2ccccc2Oc2ccccc2)CC1`, the cytotoxicity is 3.5%.
For the compound `COc1ccccc1NC(=O)N(Cc1ccco1)Cc1cc2cc(C)cc(C)c2[nH]c1=O`, the cytotoxicity was 3.9%.
Take `Cc1ccc(C)c(N2CCN(C(=O)c3ccc(CS(=O)(=O)c4ccccc4C)o3)CC2)c1`: the cytotoxicity is 34%.
With `O=C(NCc1cccs1)C1CCN(c2ccc(S(=O)(=O)N3CCOCC3)cc2Cl)CC1`, the cytotoxicity is 67.8% (active).
The figure for `Cn1c(SCC(=O)Nc2ccc3c(c2)OCO3)nnc1-c1cnccn1` is 13.4%; for `C[C@@H](NC(=O)c1coc(=O)c(Br)c1)c1ccccc1` it is 2.9%; for `COc1ccc(C2C3=C(CC(C)(C)CC3=O)Oc3ncn(CCCn4ccnc4)c(=N)c32)cc1` (configuration not stated) it is 20.5%.
`O=S(=O)(Nc1ccc2c(c1)OCO2)c1ccc(Br)s1`: the cytotoxicity is 9.9%.
With `COc1ccc2c(c1)c(=O)oc1cc(OCC(=O)N3CCCC(C)C3)ccc12` (configuration not stated), the cytotoxicity was -1.8%.

The values are drawn from PubChem BioAssay AID620 (Sanford-Burnham Center for Chemical Genomics, 2007).
